These results are taken from the supplement of paper PMC10723795.

Each structure is given as a SMILES string. ± gives the standard deviation of the averaged measurements.

For this test, the system named is CHON-002. The experiment in a line: nucleolar normality score relative to DMSO (fraction of DMSO control); RPE1 is a non-cancer human cell line; higher = more normal nucleoli (less nucleolar stress). Here is the method:
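Selected screen hits were validated in hTERT lines (BJ5TA, CHON-002, RPE1) and cancer lines (DLD1, HCT116). Cells were immunostained for nucleolin and UBF and the nucleolar normality score was measured per field of view, with 4 fields per drug. Scores are normalized to each cell line's own DMSO control. Dose and time are not stated for this panel.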
With `C=CCNC1=C2C[C@@H](C)C[C@H](OC)[C@H](O)[C@@H](C)/C=C(\C)[C@H](OC(N)=O)[C@@H](OC)/C=C\C=C(/C)C(=O)NC(=CC1=O)C2=O`, the nucleolar normality score is 0.408 ± 0.035. For the compound `Cc1cnc(CNC(=O)c2c(=O)c3ccc(N4CCCN(C)CC4)nc3n3c2sc2ccccc23)cn1`, the nucleolar normality score came to 0.487 ± 0.11.

As to `CN1CC[C@H](c2c(O)cc(O)c3c(=O)cc(-c4ccccc4Cl)oc23)[C@H](O)C1` [Flavopiridol], the nucleolar normality score came to 0.181 ± 0.013. `CC(C)C[C@H](NC(=O)[C@H](CCc1ccccc1)NC(=O)CN1CCOCC1)C(=O)N[C@@H](Cc1ccccc1)C(=O)N[C@@H](CC(C)C)C(=O)[C@@]1(C)CO1` [Carfilzomib] came in with a nucleolar normality score of 0.453 ± 0.025. `CC(C)n1nc(-c2ccc3oc(N)nc3c2)c2c(N)ncnc21` [Sapanisertib] showed a nucleolar normality score of 0.4 ± 0.023. Compound `CCc1cnn2c(NCc3ccc[n+]([O-])c3)cc(N3CCCC[C@H]3CCO)nc12` [Dinaciclib] gave a nucleolar normality score of 0.201 ± 0.018. As to `CN(C)CCNC(=O)c1cccn2c(=O)c3cc4ccccc4cc3nc12`, the nucleolar normality score was 0.0829 ± 0.03. For `COc1cccc2c1C(=O)c1c(O)c3c(c(O)c1C2=O)C[C@@](O)(C(=O)CO)C[C@@H]3O[C@H]1C[C@H](N)[C@H](O)[C@H](C)O1` [Doxorubicin], the nucleolar normality score was 0.182 ± 0.039.

Regarding `CC(C)c1cc(C(=O)N2Cc3ccc(CN4CCN(C)CC4)cc3C2)c(O)cc1O` [Onalespib], the nucleolar normality score amounted to 0.383 ± 0.023. For `COC[C@H](NC(=O)c1cnc(C)s1)C(=O)N[C@@H](COC)C(=O)N[C@@H](Cc1ccccc1)C(=O)[C@@]1(C)CO1` [Oprozomib] the value was 0.548 ± 0.036; for `Cc1nc(-c2cn3c(n2)-c2ccc(-c4cnn(C(C)(C)C(N)=O)c4)cc2OCC3)n(C(C)C)n1` [Taselisib], 0.444 ± 0.044. Take `CC(C)c1c2cc(-c3ccnc(NC4CCC(NC5CCOCC5)CC4)n3)ccc2nn1C` (configuration not stated): the nucleolar normality score worked out at 0.281 ± 0.015.
